# tim10-1 inh: growth inhibitors of tim10-1 mutant yeast. 330,000 compounds, 2.2% hits. S. cerevisiae tim10-1 ts strain growth, BacTiter-Glo, 24 h. inhibition, % at 20 µM;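 active = inhibition of at least 40%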;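 note: mutant grown at 25 °C; 0% = DMSO wells with yeast and 100% = wells holding no yeast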
# SKKanGAS inh: inhibitors of SKKanGAS S. pyogenes growth in kanamycin (SK-promoter or general growth effect). BacTiter-Glo, 6 h. inhibition, % at 7.5 µM. 300,000 compounds, 1.3% hits;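 active = mean replicate score, as percent of positive control median, at least 50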;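 note: strain carries kanamycin resistance gene driven by streptokinase promoter and grows in 40 µg/ml kanamycin; loss of luminescence reflects streptokinase promoter inhibition or plain growth inhibition; 0% = median of DMSO wells and 100% = positive control at its reference dose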
# EBI2 antag: antagonists of human EBI2 receptor; inhibition, % at 5 µM; EBI2 beta-arrestin recruitment, luminescence, 7a,25-OHC stimulated; 360,000 compounds, 0.81% hits; AID 651636; P32249; in the data active = inhibition above about 38%;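 note: enzyme fragment complementation signal reports receptor beta-arrestin coupling in cells; 0% = agonist plus DMSO wells and 100% = wells without agonist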
# Target sequence (P32249 whole entry, looked up, the tested form may be a part): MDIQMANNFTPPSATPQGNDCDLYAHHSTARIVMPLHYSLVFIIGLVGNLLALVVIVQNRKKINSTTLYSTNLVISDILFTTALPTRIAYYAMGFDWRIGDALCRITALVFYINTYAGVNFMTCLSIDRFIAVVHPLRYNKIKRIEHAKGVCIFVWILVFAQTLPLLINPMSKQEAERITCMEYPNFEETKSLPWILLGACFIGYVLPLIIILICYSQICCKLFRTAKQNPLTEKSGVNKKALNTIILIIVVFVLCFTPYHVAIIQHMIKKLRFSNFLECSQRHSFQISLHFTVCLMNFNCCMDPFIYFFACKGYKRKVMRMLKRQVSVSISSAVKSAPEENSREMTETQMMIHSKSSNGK
# PfHsp90 yeast 2: growth inhibition of yeast expressing Plasmodium Hsp90; S. cerevisiae expressing PfHsp90, BacTiter-Glo ATP, 48 h; yeast lacking PDR1 and PDR3 efflux regulators; inhibition, % at 9.4 µM; 310,000 compounds, 0.32% hits; AID 504621;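 active = every replicate shows inhibition above about 80%, whatever the replicate mean, limit read from the data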;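 note: 0% = DMSO neutral controls and 100% = 20 µM radicicol positive controls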
# tim23-1 inh: growth inhibitors of tim23-1 mutant yeast. S. cerevisiae tim23-1 growth, BacTiter-Glo luminescence, 24 h. inhibition, % at 20 µM. 330,000 compounds, 1.3% hits. AID 463212;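 active = growth inhibition of the mutant yeast at or above 50%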;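 note: temperature-sensitive mutant grown at 25 °C; plate controls were DMSO-treated mutant yeast for no effect and medium wells lacking yeast for full effect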
# TIM10 inh: TIM10 yeast growth inhibition; inhibition, % at 10 µM; S. cerevisiae TIM10 strain growth, BacTiter-Glo luminescence, 24 h; 330,000 compounds, 1.4% hits; AID 463195;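 active = inhibition of 40% or more at the single tested concentration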;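 note: wild-type TIM10 isogenic control strain grown at permissive 25 °C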
# tim23-1 confirm: confirmation of tim23-1 mutant yeast growth inhibitors; 4,400 compounds, 83% hits; S. cerevisiae tim23-1 growth, BacTiter-Glo luminescence, 24 h; shares compounds with tim23-1 inh; inhibition, % at 20 µM;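 active = inhibition above about 39% in either of two replicate wells at 20 µM, limit read from the data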;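 note: temperature-sensitive tim23-1 mutant grown at 25 °C; 0% = DMSO wells with yeast and 100% = medium wells without yeast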
# Active calls of the source: *; ? = inconclusive; nt = not tested or not shown. Only some compounds are listed: those with a hit (about 4.7% of all), similar ones and a draw of the others.
SMILES,tim10-1 inh,SKKanGAS inh,EBI2 antag,PfHsp90 yeast 2,tim23-1 inh,TIM10 inh,tim23-1 confirm
Cc1cc(Cl)ccc1NC(=S)NCCc1ccc(Cl)cc1,35,15,22,-12,42,23,nt
CC(=O)NC1C(OCc2cccc(Br)c2)OC(COC(C)=O)C(OC(C)=O)C1OC(C)=O (stereo not drawn),-6,-1,10,21,93*,6,13
O=C(Nc1ccccc1)N1CCc2c([nH]c3ccccc23)C1C(F)(F)F (stereo not drawn),-11,46,0,-2,20,14,nt
O=C1NC(c2ccccc2Cl)=N/C1=C/c1ccco1,16,5,6,12,53*,31,22
O=C(Nc1nccs1)c1ccc(Cl)s1,25,5,-5,13,70*,30,57*
CC(=O)c1ccc(NC(=O)c2cnsn2)cc1,21,8,-8,nt,16,8,nt
CC(C)C1Cc2c(sc3ncnc(NN)c23)CO1 (stereo not drawn),30,7,9,-38,52*,7,27
Cc1cc(C(=O)Nc2ccc(Br)cn2)sc1C,0,nt,7,43,64*,11,68*
COc1ccc(CN2CCN(C(=O)c3ccc(S(=O)(=O)N4CCCCCC4)cc3)CC2)cc1,5,nt,-1,nt,15,21,nt
CCOc1ccc(C(=O)OCC(=O)Nc2ccc(SC(F)F)cc2)cc1OCC,13,-4,-6,6,-2,-9,nt
Cc1nc2ccc(Br)cc2c(-c2ccccc2)c1C(=O)O,-4,2,1,-1,0,-1,nt
CCCCN(C(=O)c1ccc(C)cc1)c1c(N)n(CCC)c(=O)[nH]c1=O,15,0,-10,-2,53*,23,54*
O=c1c2cn[nH]c2nc(SCc2c(F)cccc2F)n1-c1ccc(Cl)cc1,19,59*,5,-25,52*,18,54*
COc1ccc(S(=O)(=O)N2CCC(C(=O)NCc3ccncc3)CC2)cc1,6,-3,-12,-5,1,9,nt
O=C(Nc1ccc(Br)cn1)c1ccc(Br)s1,3,-7,2,12,27,10,nt
CC1c2[nH]c3ccccc3c2CCN1C(=O)Nc1ccccc1 (stereo not drawn),10,-6,-1,-29,64*,24,50*
O=C(NC(=S)Nc1ccc2[nH]c(=O)[nH]c2c1)c1ccccc1[N+](=O)[O-],-1,-2,2,-5,-4,-4,nt
N=c1c(S(=O)(=O)c2ccc(Br)cc2)cc2c(=O)n3ccccc3nc2n1C1CCCCC1,36,14,6,2,17,23,nt
CN=C1S/C(=C\c2ccc(N3CCCC3)c(F)c2)C(=O)N1C,39,36,13,-9,23,31,nt
COC(=O)c1ccc(NC(=O)CSc2nc(=O)n3cccc(C)c3n2)cc1,-15,-6,-5,nt,72*,-9,53*
CN1C(=O)/C(=C/c2cccc(Cl)c2)Sc2ccc(C(=O)N3CCOCC3)cc21,8,?,13,-21,11,10,nt
NNC(=O)c1[nH]c2ccc(Br)cc2c1-c1ccccc1,20,9,-7,3,53*,23,50*
CCOC(=O)c1ccc(NC(=O)CSc2nnc(CNc3ccc(C)cc3)n2C)cc1,1,-2,-13,-5,10,0,nt
CC(C)(C)c1ccc(-c2nc(C=O)c3ccccn23)cc1,33,0,-33,nt,52*,38,50*
CC(C)On1c(SCC(=O)N(C)C)nc2ccccc2c1=O,-16,-3,nt,nt,24,-3,nt
SMILES,tim10-1 inh,SKKanGAS inh,EBI2 antag,PfHsp90 yeast 2,tim23-1 inh,TIM10 inh,tim23-1 confirm
CCc1ccc2[nH]c(=O)c(C(c3nnnn3Cc3ccccc3)N3CCOCC3)cc2c1 (stereo not drawn),30,-6,0,3,13,-3,nt
COc1cc(/C=C2\SC(=Nc3ccccc3OC)NC2=O)ccc1O,16,7,-1,-4,39,15,nt
O=C(Nc1cccc(Cl)c1)ON=C1c2ccccc2-c2ccccc21,17,1,-2,-5,62*,8,46*
COc1ccc(C(=S)N2CCN(c3ccccc3C)CC2)cc1,28,7,37,-13,51*,32,40*
O=C1NC(Cc2ccc(O)cc2)c2nc3ccc(Br)cc3c(=O)n2-c2ncccc21 (stereo not drawn),nt,nt,-1,nt,nt,nt,nt
COc1ccc(C2=C(C=O)Cc3ccccc3O2)cc1,33,-7,6,-12,51*,25,53*
O=C(C[C@@H]1C/C=C\CCCC(=O)OC[C@@H]2CCCN2C1=O)N[C@@H](CO)Cc1ccccc1,6,nt,-7,-6,14,-4,nt
COc1cc(C(=O)OC(C)c2ccc(F)cc2)ccc1OCC(=O)N1CCOCC1 (stereo not drawn),14,nt,4,-5,10,13,nt
O=C(/C(=C/O)N=Nc1ccccc1)c1ccco1,27,0,-2,-4,55*,34,59*
Cn1c(C=O)c(C#CC(C)(C)O)c2ccccc21,29,nt,-5,7,61*,38,60*
COCCN(C(=O)c1ccc(N2C(=O)c3ccccc3C2=O)cc1)c1c(N)n(CC(C)C)c(=O)[nH]c1=O,21,nt,-2,-9,60*,16,51*
CCOC(=O)C(C)Sc1nc(-c2ccccn2)ncc1OC (stereo not drawn),21,41,-5,15,0,-4,nt
O=C(NC(=S)Nc1ccccc1)c1cccs1,19,1,6,-11,38,1,nt
COc1ccc(C2CC(c3ccc(C(F)(F)F)cc3)=NN2c2ccc(S(N)(=O)=O)cc2)cc1 (stereo not drawn),32,nt,8,-27,51*,30,14
O=C(N/N=C/c1ccccc1)c1c(O)c2ccccc2[nH]c1=O,-31,20,5,18,73*,11,10
COC(=O)C1=NN(c2ccc(C)cc2)C2(S1)SC(C(C)=O)=C(C)N2c1ccccc1 (stereo not drawn),35,6,18,nt,51*,25,40*
O=C(Nc1ccc(Cl)c(NC(=O)c2cccs2)c1)c1ccco1,27,-5,2,16,55*,10,48*
O=C(NNC(=S)NC(=O)c1cccs1)c1ccc(O)cc1,-29,nt,3,-18,2,4,nt
NC(=O)C1CCN(S(=O)(=O)c2ccc3c(c2)OCCO3)CC1,8,-5,-8,11,7,2,nt
COC(=O)c1cc(Cl)cc2c(C)c(C3(O)CCCCC3)[nH]c12,39,43,13,-5,-11,-16,nt
Cc1ccccc1CS(=O)(=O)c1ncc(Cl)c(C(=O)Nc2ccc(F)cc2)n1,-1,-12,53*,114*,62*,6,-23

# Compound activity from PubChem BioAssay.
